Results on 8 compounds are retold here after the supplement of paper PMC9262897, “Low-cost anti-mycobacterial drug discovery using engineered E. coli” (Nature Communications, 2022).

This assay has as its system E. coli TESEC Mtb Alr. Briefly: growth (OD600 after 10 h); higher = more growth (less inhibition). The note with it: compound 0.1 mM. As to the method: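 TESEC Mtb Alr E. coli, or the Alr+ wild-type control, in 384-well plates with Prestwick library compounds at 0.1 mM and 1% DMSO, across arabinose induction levels of 1E3 to 1E7 nM. Growth is read as OD600 after 10 h at 37 °C in triplicate biological replicates.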

Setting [1] is: arabinose 1000 nM, raw OD600 reference: median of DMSO wells 0.294, cell-free background 0.041.
The mark [2] stands for this setting: arabinose 10000 nM, raw OD600 reference: median of DMSO wells 0.264, cell-free background 0.041.
The mark [3] stands for this setting: arabinose 100000 nM, raw OD600 reference: median of DMSO wells 0.201, cell-free background 0.041.
The mark [4] stands for this setting: arabinose 1000000 nM, raw OD600 reference: median of DMSO wells 0.193, cell-free background 0.041.
Setting [5] is: arabinose 10000000 nM, raw OD600 reference: median of DMSO wells 0.146, cell-free background 0.041.

± gives the standard deviation of the averaged measurements.

Turning to `CC(=O)Oc1cc(C(F)(F)F)ccc1C(=O)O` [Triflusal], the growth by setting is: under setting [1], 0.275 ± 0.0064; under setting [2], 0.259 ± 0.0086; under setting [3], 0.186 ± 0.019; under setting [4], 0.177 ± 0.0042; under setting [5], 0.14 ± 0.004.

Take `NS(=O)(=O)c1cc2c(cc1Cl)N=C(CSCc1ccccc1)NS2(=O)=O` [Benzthiazide]: the growth runs as follows: under setting [1], 0.292 ± 0.023; under setting [2], 0.254 ± 0.0055; under setting [3], 0.171 ± 0.017; under setting [4], 0.169 ± 0.0062; under setting [5], 0.132 ± 0.0022.

For the compound `N[C@@H](Cc1ccc(O)c(O)c1)C(=O)O` [Levodopa], the growth reads like this: under setting [1], 0.275 ± 0.015; under setting [2], 0.267 ± 0.015; under setting [3], 0.199 ± 0.028; under setting [4], 0.178 ± 0.0063; under setting [5], 0.138 ± 0.0042.

In the case of `O=c1[nH]c(=O)n([C@H]2C[C@H](O)[C@@H](CO)O2)cc1F` [Floxuridine], the growth runs as follows: under setting [1], 0.0615 ± 0.0068; under setting [2], 0.04377 ± 0.00025; under setting [3], 0.052 ± 0.0014; under setting [4], 0.0434 ± 0.0004; under setting [5], 0.05017 ± 0.0005.

Turning to `O=C1OCCN1/N=C/c1ccc([N+](=O)[O-])o1` [Furazolidone], the growth was found to be 0.041 ± 0.00078 under setting [1]; 0.04053 ± 0.00021 under setting [2]; 0.0418 ± 0.00065 under setting [3]; 0.03987 ± 0.00012 under setting [4]; 0.0412 ± 0.0008 under setting [5].

Take `CCN[C@H]1CN(CCCOC)S(=O)(=O)c2sc(S(N)(=O)=O)cc21` [Brinzolamide]: the growth is, setting by setting: under setting [1], 0.282 ± 0.017; under setting [2], 0.261 ± 0.0091; under setting [3], 0.219 ± 0.03; under setting [4], 0.182 ± 0.0056; under setting [5], 0.135 ± 0.0031.

With `CC(=O)N(CC(C)C(=O)O)c1c(I)cc(I)c(N)c1I` (stereo not given) [Iocetamic acid], the growth by setting is: under setting [1], 0.274 ± 0.0081; under setting [2], 0.289 ± 0.0072; under setting [3], 0.2 ± 0.01; under setting [4], 0.265 ± 0.003; under setting [5], 0.144 ± 0.0039.

`C[C@@H](c1ncncc1F)[C@](O)(Cn1cncn1)c1ccc(F)cc1F` [Voriconazole]: the growth by setting is: under setting [1], 0.267 ± 0.0077; under setting [2], 0.252 ± 0.003; under setting [3], 0.196 ± 0.038; under setting [4], 0.154 ± 0.0053; under setting [5], 0.147 ± 0.008.
